# The campaign covered roughly 350,000 compounds. About 180 (0.051%) were called active. This excerpt belongs to a sample that is enriched for actives. Values without a mark were called inactive.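 How the source made its calls: active means mean replicate inhibition above about 25%, with every replicate also reaching it (limit read from the data, passing the limit was not always enough); inconclusive means only one of those two criteria met; inactive means neither criterion met.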
# Molecular target: Protein disulfide-isomerase A6 (Homo sapiens) (UniProt Q15084)
# Test: ERp5 (PDIA6) reductase activity blockers – biochemical, turbidity, absorbance 650 nm, single point, primary screen (AID 651711)
# Conditions: ERp5 insulin aggregation, 90 min, at 9.99 µM, active compounds read high
# Protein disulfide-isomerase A6 (Homo sapiens), sequence (Q15084 whole entry, looked up): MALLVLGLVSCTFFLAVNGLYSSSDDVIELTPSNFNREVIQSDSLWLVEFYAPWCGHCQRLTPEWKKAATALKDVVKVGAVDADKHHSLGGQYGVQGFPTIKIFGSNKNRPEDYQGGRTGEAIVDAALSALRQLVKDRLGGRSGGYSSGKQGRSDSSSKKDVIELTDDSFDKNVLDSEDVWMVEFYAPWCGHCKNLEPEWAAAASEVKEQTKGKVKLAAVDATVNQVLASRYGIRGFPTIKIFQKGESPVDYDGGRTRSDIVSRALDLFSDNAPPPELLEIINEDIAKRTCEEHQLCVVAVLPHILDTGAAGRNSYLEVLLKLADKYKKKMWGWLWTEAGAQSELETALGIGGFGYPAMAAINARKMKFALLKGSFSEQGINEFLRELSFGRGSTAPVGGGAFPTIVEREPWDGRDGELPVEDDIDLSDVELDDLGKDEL
row,Structure (SMILES),inhibition
1,O=C(Nc1cccc(F)c1)N1CC(=O)N2[C@H](C1)[C@H](c1ccc(-c3ccccc3F)cc1)[C@@H]2CO,-0.993%
2,O=C(C[C@@H]1C[C@@H]2c3cc(NC(=O)c4ccc5c(c4)OCO5)ccc3O[C@@H]2[C@H](CO)O1)NCC1CC1,-3.55%
3,O=C(c1ccncc1)N1C[C@H]2[C@@H](c3ccccc31)[C@H](CO)N2Cc1ccc(F)cc1,-3.32%
4,O=C(N[C@@H]1CC[C@H](CCn2cc(-c3ccccc3)nn2)O[C@H]1CO)c1cnccn1,19.2%
5,COC(=O)CNC(=O)c1ccccc1[N+](=O)[O-],-6.79%
6,Cc1ccc(-c2ccccc2[C@H]2[C@@H](C#N)N(c3ncc(-c4ccccc4)s3)[C@@H]2CO)cc1,-0.798%
7,COC(=O)[C@]12C[C@H](CC(=O)NCc3ccccc3)C(=O)N(CCC3=CCCCC3)C1=C[C@H](C(C)(C)C)O[C@@H]2C,15.6%
8,COc1ccc(CN(C)C[C@@H]2Oc3c(NC(=O)C4CC4)cccc3C(=O)N([C@@H](C)CO)C[C@H]2C)cc1,1.33%
9,CN1C(=O)c2cc(NC(=O)C3CCOCC3)ccc2OC[C@H]2O[C@@H](CC(=O)NCC3CCCCC3)CC[C@@H]21,-1.95%
10,O=C(CCN1CCCCC1)NCC[C@H]1CC[C@@H](NC(=O)C2CCOCC2)[C@H](CO)O1,-1.07%
11,C[C@@H]1CN([C@H](C)CO)S(=O)(=O)c2ccc(-c3ccncc3)cc2O[C@H]1CN(C)S(=O)(=O)c1ccccc1F,-3.02%
12,CCCN1C[C@@H](C)[C@@H](OC)CN(C)C(=O)c2ccc(NC(=O)CC(F)(F)F)cc2OC[C@H]1C,9.49%
13,C[C@@H]1CN([C@@H](C)CO)C(=O)Cc2cc(NS(=O)(=O)c3cccs3)ccc2O[C@H]1CN(C)S(=O)(=O)c1ccc(F)cc1,18.7%
14,CCC(=O)N1C[C@@H](O)COC[C@H]2O[C@H](CC(=O)NCC3CCCCC3)CC[C@@H]21,-3.78%
15,C[C@@H]1CN([C@H](C)CO)C(=O)Cc2cc(NC(=O)Nc3ccccc3)ccc2O[C@@H]1CN(C)Cc1ccc(C(F)(F)F)cc1,1.88%
16,COc1ccc2c3c(n(C)c2c1)[C@@H](CO)N(C(=O)c1ccc(F)cc1)CC31CN(C(=O)c2ccc(F)cc2)C1,1.03%
17,O=C(N[C@@H]1C=C[C@@H](CC(=O)N2CCOCC2)O[C@H]1CO)c1ccccn1,2.34%
18,CNC[C@H]1Oc2ccc(NS(=O)(=O)c3cn(C)cn3)cc2C(=O)N([C@@H](C)CO)C[C@@H]1C,-3.85%
19,O=C(NCC[C@H]1CC[C@@H](NC(=O)C2CCCC2)[C@@H](CO)O1)c1cc(Cl)cc(Cl)c1,-0.154%
20,C[C@@H]1CN([C@@H](C)CO)C(=O)Cc2cc(NC(=O)C3CCCCC3)ccc2O[C@@H]1CN(C)Cc1ccc(C(=O)Nc2ccccc2N)cc1,-3.91%

row,Structure (SMILES),inhibition
1,CN(C)CC(=O)Nc1ccc2c(c1)[C@H]1C[C@H](CC(=O)NCc3ccccn3)O[C@@H](CO)[C@H]1O2,-3.52%
2,COc1ccc2c3c([nH]c2c1)[C@H](CO)N(Cc1ccccc1Cl)CC31CN(C(=O)C2CC2)C1,32% (active)
3,C[C@@H]1CN([C@H](C)CO)C(=O)Cc2cc(NC(=O)CCN3CCOCC3)ccc2O[C@H]1CN(C)CC1CC1,-3.37%
4,O=C(C[C@H]1C=C[C@H](NC(=O)Nc2ccc(C(F)(F)F)cc2)[C@@H](CO)O1)NCCN1CCCC1,18.1%
5,CNC(=O)C[C@@H]1CC[C@@H]2[C@@H](COc3ccc(NC(=O)Nc4ccccc4OC)cc3C(=O)N2C)O1,5.92%
6,C[C@@H]1CN([C@H](C)CO)C(=O)c2cc(NC(=O)CCCN(C)C)ccc2O[C@@H](C)CCCCO[C@@H]1CN(C)Cc1ccncc1,-3.78%
7,O=C(NCC1CC1)[C@@H]1[C@@H](CO)[C@@H]2Cn3c(ccc(-c4ccncc4)c3=O)[C@@H]2N1Cc1cocn1,6.61%
8,C[C@@H]1CN([C@@H](C)CO)C(=O)Cc2cc(NC(=O)CCN3CCOCC3)ccc2O[C@@H]1CN(C)C(=O)Nc1cccc2ccccc12,7.67%
9,C[C@@H]1CN([C@@H](C)CO)C(=O)Cc2cc(NC(=O)Nc3cccc4ccccc34)ccc2O[C@H]1CN(C)S(=O)(=O)c1ccc(Cl)cc1,-3.03%
10,C[C@H]1CN([C@@H](C)CO)C(=O)Cc2cc(NS(=O)(=O)c3cccs3)ccc2O[C@@H]1CN(C)Cc1ccc(Oc2ccccc2)cc1,0.293%
11,CC(C)NC(=O)N1[C@H](C#N)[C@H](c2ccc(C#CC3CCCCC3)cc2)[C@H]1CO,-0.752%
12,Cc1cccc(-c2ccccc2[C@@H]2[C@H](C#N)N(c3ncc(-c4ccccc4)s3)[C@H]2CO)c1,5.5%
13,COc1ccccc1C#Cc1cnc2c(c1)C(=O)N([C@@H](C)CO)C[C@@H](C)[C@@H](CN(C)C(=O)CN(C)C)O2,-1.98%
14,O=C(Cc1cccnc1)N1CC(=O)N2[C@@H](CO)[C@H](c3ccc(C#CC4CC4)cc3)[C@@H]2C1,1.76%
15,COc1cccc(-c2cnc3c(c2)C(=O)N([C@@H](C)CO)C[C@H](C)[C@H](CN(C)C(C)=O)O3)c1,1.61%
16,O=C(Cc1ccccn1)NCC[C@H]1CC[C@H](NC(=O)Nc2ccc(F)cc2)[C@@H](CO)O1,-0.166%
17,CC(=O)N1[C@H](CO)[C@H](c2ccccc2)[C@H]1CN(C(=O)c1ccccc1F)C(C)C,-2.13%
18,COCC(=O)Nc1ccc2c(c1)C(=O)N(C)[C@@H]1CC[C@@H](CC(=O)NCCCN(C)C)O[C@@H]1CO2,-2.7%
19,CC(=O)Nc1ccc2c(c1)C(=O)N(C)[C@H]1CC[C@@H](CC(=O)NCC3CC3)O[C@H]1CO2,39.3% (active)
